As a reminder, the inhibition is the drop in the measured response relative to a control, in per cent.

Hit rate of the full screen: of about 320,000 compounds, about 2,200 (0.69%) were called active.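 The calls were made as follows: active = inhibition above the mean of all tested compounds plus 3 SD, cutoff set per campaign (cut at about 30% in these data); inactive = the rest.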 Only a selection was taken, and actives are over-represented in it overall.

The target of the experiment is Bcl-2-like protein 1 (Homo sapiens) (UniProt Q07817). Nature of the experiment: Bcl-xL/Bim BH3 interaction blockers – biochemical, fluorescence polarization, HTS, primary screen (AID 2129).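 Also: 0% = DMSO wells and 100% = unlabeled Bim-BH3 peptide competitor; inhibitors lower millipolarization by displacing the labeled peptide.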 As to conditions: GST-Bcl-xL / FITC-Bim BH3 peptide fluorescence polarization; at 10.9 µM; hits give high values. For orientation: Fluorescence polarisation rises when a labelled molecule tumbles more slowly, as on binding a larger partner.
Sequence of Bcl-2-like protein 1 (Homo sapiens) (Q07817 whole entry, looked up): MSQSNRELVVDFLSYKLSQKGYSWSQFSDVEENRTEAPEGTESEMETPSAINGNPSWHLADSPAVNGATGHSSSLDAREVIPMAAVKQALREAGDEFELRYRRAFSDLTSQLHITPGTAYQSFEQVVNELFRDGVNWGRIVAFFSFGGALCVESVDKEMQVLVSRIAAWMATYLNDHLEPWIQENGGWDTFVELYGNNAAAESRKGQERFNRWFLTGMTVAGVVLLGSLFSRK
`COc1cccc(N2C(=O)NC(=O)/C(=C\c3cn(C)c4ccccc34)C2=O)c1`: the inhibition is 36.2% (active).

In the case of `CC(=NC1CCN(Cc2ccccc2)CC1)c1c(O)n(C)c(=O)n(C)c1=O`, the inhibition is 14.7% (inactive).

`Cc1ccccc1N1C(=O)NC(=O)/C(=C\c2cc(C)n(C)c2C)C1=O`: the inhibition is 2.98% (inactive).

For `NCCc1c[nH]c2ccc(O)cc12`, the inhibition was 4.75% (inactive).

For the compound `Cc1ccc(-n2c(O)c(C=NCC3CCCO3)c(=O)[nH]c2=O)c(C)c1` (stereo not given), the inhibition is -2.2% (inactive).

As for `COc1ccc(CN2C(=O)NC(=O)/C(=C\c3ccc(OC)c(OC)c3OC)C2=O)cc1`, the inhibition is -7.16% (inactive).

Regarding `Cc1ccc2c(c1)C1CN(C)CCC1N2C(=O)Cn1nnc(-c2ccccc2F)n1` (stereo not given), the inhibition is 4.75% (inactive).

As for `COc1ccc(N2C(=O)/C(=C/c3ccco3)C(=O)NC2=S)cc1`, the inhibition was 32.5% (active).

In the case of `Cc1cc(/C=C2/C(=O)NC(=O)N(Cc3ccco3)C2=O)c(C)n1-c1ccc(C(=O)O)cc1`, the inhibition was -1.1% (inactive).

For `CCNc1nc2[nH]c(=O)c3c(c2s1)OC(N)=C(C#N)C3c1cccs1` (stereo not given), the inhibition is 30.4% (active).

As to `O=c1c2ccccc2nc(/C=C/c2ccc(F)cc2)n1-c1ccccc1O`, the inhibition was 0.24% (inactive).

With `Cc1cccc(NC(=O)OC2CN3CCC2CC3)c1` (stereo not given), the inhibition was -2.32% (inactive).

Turning to `O=C1NC(=O)N(c2ccccc2)C(=O)/C1=C/c1ccc([N+](=O)[O-])s1`, the inhibition was 26.3% (inactive).

For `Cc1ccc(N(C)C(=O)Oc2cccc3ccc(C)nc23)cc1`, the inhibition was 0.48% (inactive).

As to `N#CC1=C(N)Oc2c(c(=O)oc3ccccc23)C1c1ccccc1OC(=O)c1cccs1` (stereo not given), the inhibition was 3.02% (inactive).

Values taken from PubChem BioAssay AID2129 (The Scripps Research Institute Molecular Screening Center, 2009).
